In one assay the test system is SRPK3. Conditions: concentration: 1 μM, replicates: in singlicate, n = 1.
In the next assay the test system is STK16. Conditions: concentration: 1 μM, replicates: in singlicate, n = 1.
The test system of the next assay is STK33. Conditions: concentration: 1 μM, replicates: in singlicate, n = 1.
A further assay deals with STK35. Conditions: concentration: 1 μM, replicates: in singlicate; n = 1.
In the next assay the test system is STK36. Conditions: concentration: 1 μM, replicates: in singlicate; n = 1.
For another assay, the system named is STK39. Conditions: concentration: 1 μM, replicates: in singlicate, n = 1.
For a further assay, the system named is SYK. Conditions: concentration: 1 μM, replicates: in singlicate, n = 1.
For the next assay, the system named is SgK110. Conditions: concentration: 1 μM, replicates: in singlicate; n = 1.
A further assay relates to T1, TAK1.
T1 construct: gene MAP3K7
Conditions: concentration: 1 μM, replicates: in singlicate, n = 1.

The next assay has as its system TAOK1. Conditions: concentration: 1 μM, replicates: in singlicate, n = 1.
The test system of a further assay is TAOK2. Conditions: concentration: 1 μM, replicates: in singlicate; n = 1.
The next assay concerns TAOK3. Conditions: concentration: 1 μM, replicates: in singlicate, n = 1.
The next assay concerns TBK1. Conditions: concentration: 1 μM, replicates: in singlicate, n = 1.
The next assay relates to TEC. Conditions: concentration: 1 μM, replicates: in singlicate; n = 1.
The test system of another assay is TESK1. Conditions: concentration: 1 μM, replicates: in singlicate, n = 1.
Another assay has as its system TGFBR1. Conditions: n = 1.
Another assay has as its system TGFBR2. Conditions: concentration: 1 μM, replicates: in singlicate; n = 1.
For a further assay, the system named is TIE1. Conditions: concentration: 1 μM, replicates: in singlicate, n = 1.
The next assay deals with T2, TIE2.
T2 construct: gene TEK
Conditions: concentration: 1 μM, replicates: in singlicate; n = 1.

A further assay deals with TLK1. Conditions: concentration: 1 μM, replicates: in singlicate, n = 1.
[1] abbreviates: concentration: 1 μM, replicates: in singlicate.

Where “and” joins values, the source holds several entries; their conditions need not be identical. Equal values may be shown once. Read-outs that look alike come from different tables or passages of the source.

This note sets out measurements from publication PMC5540273 (PLoS ONE, 2017).
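Also: KINOMEscan kinase panel screen.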

For `CN(C1=C(c2ccccc2)C(=O)NC1=O)c1ccccc1` [SB-334860], the “%Inh” value in the assay with SRPK3 worked out at 0%; with STK16 it was 14%; in the assay on STK33, 0%; with STK35, 3%; with STK36, 0%; with STK39 it was 5%. In addition, the “%Inh” value is 32% with SYK; 0% with SgK110; 18% with TAK1; 0% in the assay on TAOK1; 0% in the assay on TAOK2; 0% in the assay with TAOK3. Besides, the “%Inh” value was 29% in the assay on TBK1; 7% with TEC; 67% with TESK1; 26% with TGFBR1 (setting [1]); 0% in the assay on TGFBR2; 0% in the assay on TIE1. Besides, the “%Inh” value with TIE2 is 5%; in the assay on TLK1 it was 20%.

Consider `COc1cc2c(cc1OCCN1CCN(C)CC1)ncc1c3ccc(C#N)cc3[nH]c21`, for which the “%Inh” value in the assay on SRPK3 is reported as 0%; in the assay on STK16 it was 10%; with STK33, 25%; in the assay on STK35, 0%; in the assay with STK36, 0%; with STK39, 11%. Moreover, the “%Inh” value with SYK was found to be 8%; in the assay on SgK110, 0%; with TAK1, 90.6%; with TAOK1, 0%; with TAOK2 it was 13%; in the assay on TAOK3, 0%. The “%Inh” value with TBK1 stood at 83%; in the assay with TEC, 0%; in the assay with TESK1 it was 0%; with TGFBR1 (setting [1]), 0%; in the assay on TGFBR2, 0%; in the assay on TIE1 it was 0%. The entries for the “%Inh” value in the assay with TIE2 and with TLK1 were 6% and 37%, respectively.

Consider `Cn1cc(-c2ccc3c(c2)CCN3C(=O)Cc2ccccc2Cl)c2c(N)ncnc21` [GSK2608885], for which the “%Inh” value is 0% in the assay on SRPK3; 34% in the assay with STK16; 18% in the assay on STK33; 95.9% in the assay on STK35; 100% with STK36; 1% in the assay with STK39. Moreover, the “%Inh” value is reported as 51% with SYK; 0% with SgK110; 5% in the assay on TAK1; 50% in the assay on TAOK1; 0% in the assay on TAOK2; 47% in the assay on TAOK3. Further, the “%Inh” value in the assay with TBK1 worked out at 14%; in the assay on TEC, 100%; in the assay on TESK1, 43%; with TGFBR1 (setting [1]), 8%; in the assay with TGFBR2 it was 23%; in the assay on TIE1, 96%. In addition, the “%Inh” value is recorded as 97.4% in the assay with TIE2 and 29% in the assay on TLK1.

As to `NS(=O)(=O)CCc1cccc(Nc2nccc(-c3c(-c4cccc(NC(=O)c5c(F)cccc5F)c4)nn4ccccc34)n2)c1` [GSK336735], the “%Inh” value stood at 55% with SRPK3; 28% in the assay on STK16; 0% in the assay with STK33; 90.7% with STK35; 99.9% in the assay on STK36; 1% in the assay on STK39. Besides, the “%Inh” value in the assay on SYK stood at 74%; with SgK110 it was 0%; in the assay on TAK1 it was 27%; in the assay on TAOK1 it was 73%; in the assay on TAOK2, 32%; in the assay on TAOK3, 88%. Further, the “%Inh” value is on record as 15% in the assay with TBK1; 95.6% with TEC; 50% in the assay on TESK1; 3% in the assay with TGFBR1 (setting [1]); 20% with TGFBR2; 96.8% with TIE1. Besides, the “%Inh” value is on record as 91.1% in the assay with TIE2 and 8% with TLK1.

Turning to `Cc1nnc(-c2ccc3ncc(-c4ccc(S(C)=O)cc4)n3c2)o1` (centres unmarked), the “%Inh” value in the assay on SRPK3 was determined as 0%; in the assay with STK16 it was 0%; in the assay with STK33, 1%; in the assay on STK35, 1%; with STK36, 9%; in the assay on STK39, 25%. Further, the “%Inh” value with SYK amounted to 0%; in the assay with SgK110 it was 0%; in the assay on TAK1, 8%; in the assay on TAOK1, 0%; in the assay on TAOK2, 0%; in the assay with TAOK3, 0%. Also, the “%Inh” value with TBK1 came to 15%; with TEC, 7%; in the assay with TESK1 it was 0%; in the assay on TGFBR1 (setting [1]), 9%; in the assay on TGFBR2 it was 0%; in the assay on TIE1, 5%. For the same compound, the “%Inh” value in the assay with TIE2 is reported as 6%; in the assay with TLK1, 23%.

In the case of `N#Cc1ccc(-c2cc(-c3c[nH]nc3-c3ccccn3)ccn2)cc1` [GW693028], the “%Inh” value with SRPK3 is 14%; in the assay with STK16 it was 0%; with STK33 it was 4%; with STK35, 0%; with STK36 it was 0%; in the assay with STK39, 16%. The “%Inh” value stood at 5% with SYK; 5% in the assay with SgK110; 0% with TAK1; 0% in the assay on TAOK1; 0% with TAOK2; 0% with TAOK3. Further, the “%Inh” value is 6% in the assay with TBK1; 44% in the assay with TEC; 23% in the assay with TESK1; 87% in the assay with TGFBR1 (1 µM); 83% in the assay on TGFBR2; 0% in the assay with TIE1. Moreover, the “%Inh” value with TIE2 and in the assay with TLK1 was 0% in each case.

With `NCCNS(=O)(=O)c1ccc(-c2ccnc3[nH]ccc23)cc1` [GSK977617], the “%Inh” value with SRPK3 (1 µM) is 67% and 37%; in the assay on STK16 (1 µM), 80% and 68%; in the assay on STK33 (1 µM), 85% and 71%; with STK35, 0%; in the assay with STK36 it was 0%; in the assay on STK39 (1 µM), 0% and 13%. For the same compound, the “%Inh” value in the assay with SYK (1 µM) was 32% and 15%; in the assay on SgK110 it was 0%; with TAK1 (1 µM), 75% and 65%; in the assay on TAOK1 (1 µM) it was 54% and 40%; in the assay with TAOK2, 0%; in the assay with TAOK3 (1 µM) it was 0% and 2%. The “%Inh” value is 27% and 24% with TBK1 (1 µM); 0% in the assay with TEC; 14% and 13% in the assay on TESK1 (1 µM); 0% in the assay with TGFBR1 (setting [1]); 0% with TGFBR2; 32% and 23% in the assay on TIE1 (1 µM). The “%Inh” value was 0% in the assay with TIE2; 36% and 13% in the assay with TLK1 (1 µM).
